A selection: hits, their analogues and other compounds. The true share with any hit is near 12%.
Pf growth 96h: P. falciparum growth inhibition at 96 hour, primary screen for plastid delayed-death inhibitors; Potency, µM (doses to about 28.7 µM), without a hit: at the top dose activity change, negative = inhibition, hits mostly inhibitors; P. falciparum luciferase reporter growth, 96 h; 320,000 compounds, 6.9% hits; further: on the % scale 0 is the no-effect control and ±100 the full control effect
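P. falciparum expressing integrated firefly luciferase, in erythrocytes at 2% hematocrit, 0.05% parasitemia, incubated with compounds 96 h at 37 C, 5% CO2. Growth inhibition read as loss of luminescence; two-generation exposure targets delayed-death apicoplast inhibitors.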
Pf growth 48h: inhibits P. falciparum growth in the first generation, 48 h. Potency, µM (top dose mostly 28.7 µM), for the others: at the highest dose activity change, negative = inhibition, most hits filed as inhibitors. P. falciparum luciferase growth in erythrocytes, 48 h. 310,000 compounds, 5.9% hits; further: on the % scale 0 is the no-effect control and ±100 the full control effect
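Luminescence readout; reporter = integrated firefly luciferase in P. falciparum. RBC culture at 2% hematocrit, 0.1% parasitemia final, 37 C/5% CO2; decreased signal taken as growth inhibition.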
SARS PLpro yeast: blocks SARS-CoV papain-like protease in a yeast assay | Potency, µM (top dose mostly 32.9 µM), inactives show top-dose activity, positive = growth rescue, hits mostly activators | S. cerevisiae expressing SARS-CoV PLpro, growth rescue | 330,000 compounds, 0.19% hits; calls by dose curve; further: 0% is about no effect; nearly all actives have a fitted effect of over 55% in size
Sm TGR block: inhibitors of Schistosoma mansoni thioredoxin glutathione reductase. Q962Y6. purified TGR, DTNB reduction, TNB absorbance 405 nm. Potency, µM (doses to about 114 µM), for the others: at the top dose activity change, negative = inhibition, hits mostly inhibitors. 360,000 compounds, 3% hits. AID 485364; further: on the % scale 0 is the no-effect control and ±100 the full control effect; nearly all actives have a fitted effect of over 60% in size
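First, TGR (20 nM dispensed) and NADPH were mixed with compound. Second, a 15 min room-temperature incubation followed. Third, further NADPH and then DTNB were added to start the reaction. Finally, TNB absorbance was monitored kinetically.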
Starred values were filed as active, the others as inactive; ? = inconclusive; . = no result shown; ! = repeats disagree; [ ] = remark or other dose. Unless noted, the call rests on the fitted dose curve; in most records, active means well fitted curve in the direction sought with a large enough effect; inconclusive means small, poorly fitted or top-dose-only effect, or another doubt; inactive means no such curve, though single readings can be large; an effect the other way counts as inactive or inconclusive. Potency means the concentration at half of the fitted maximal effect.

SMILES	Pf growth 96h	Pf growth 48h	SARS PLpro yeast	Sm TGR block
Cc1cc2c(nc1C)CCCN2C[C@@H](C)O/N=C1/[C@H]2CCn3c(=O)n(-c4ccccc4)c(=O)n3[C@H]2[C@H](O)[C@@H]2O[C@H]12	13µM*	?	5%	?
COc1cc2c(cc1OC)C(c1cccc([N+](=O)[O-])c1)N(C(=O)c1ccccc1C(=O)O)CC2 (stereo unspecified)	19%	?	-1%	-2%
CCCCCCCCCn1cc(C(C)=O)c(=O)[nH]c1=O	145%	36%	4%	-25%
CCOc1ccc(OCC)c(NC(=O)C2CCN(c3nnc(-n4cccc4)s3)CC2)c1	.	.	.	11%
Cc1ccc(-c2cc(C(F)F)nc(NCc3cccs3)n2)cc1	2.6µM*	11%	-19%	1%
S=C(NCc1ccccc1)NCc1cccc(Cl)c1	3.7µM*	9%	?	-1%
CCOC(=O)Cn1c(=O)oc2cc(S(=O)(=O)N3CCCC(C(=O)OCC)C3)ccc21 (stereo unspecified)	10µM*	.	-1%	?
COc1ccc(-c2nc(CS(=O)CC(=O)NCCc3ccc(C)cc3)c(C)o2)cc1OC (stereo unspecified)	11%	-8%	-18%	40µM*
O=C(Cc1c(Sc2ccccc2)c2ccccc2n1Cc1ccccc1)NCCO	?	?	-3%	0%
Cc1ccc(C(=O)NC2CCN(CCCC(=O)c3ccc(F)cc3)CC2)cc1	?	10µM*	7%	-18%
Fc1ccccc1Oc1nc(-c2ccncc2)nc2ccccc12	3.3µM*	?	1%	-3%
Nc1ncnc(Sc2ccccc2)c1[N+](=O)[O-]	9.3µM*	15µM*	27%	13µM*
Cc1c(-c2ccc(O)cc2)nc2nc(-c3ccccc3)c(-c3ccccc3)nn12	2.1µM*	0.41µM*	-2%	-22%
CCN(CC(=O)Nc1ccccc1C(F)(F)F)C(=O)c1ccc2[nH]c3c(c2c1)CC(C)CC3 (stereo unspecified)	?	15µM*	6%	0%
CCN(CCCNC(=O)c1cc2c(=O)n(C)c3ccccc3c2s1)Cc1ccccc1	.	.	.	-19%
CCCn1cnnc1CNC(=O)C1CCC(=O)N(CCc2ccc(OC)cc2)C1 (stereo unspecified)	18%	20%	-1%	4%
FC(F)(F)c1cc(-c2ccc(Cl)cc2)nc(NCc2cccnc2)n1	.	3.7µM*	-8%	-6%
CC(C)C[C@@H](CN(N=O)[C@@H](Cc1ccccc1)CN(C)N=O)N(CCc1ccccc1)N=O	?	?	1%	-32%
Cc1nc(CCl)cc(=O)[nH]1	?	5.2µM*	-2%	-22%
COc1ccc(N2CC(NC(=O)c3cccs3)CC2=O)cc1OC (stereo unspecified)	.	.	.	8%
CN1C(=O)SC(Nc2ccccc2C(=O)O)C1=O (stereo unspecified)	1.3µM*	6%	4%	0%
CCc1ccc(Nc2nc3ccccc3c3nnc(C)n23)cc1	.	.	.	10%
O=C(Nc1cccc(S(=O)(=O)NC2=NCCCCC2)c1)c1cccnc1Cl	-21%	13%	0%	2%
CCCCCc1cc(=O)oc2c(C(CCN3CCN(c4ccccc4)CC3)c3ccc(N(C)C)cc3)c(OC)cc(OC)c12 (stereo unspecified)	?	?	1%	7%
CCCC(c1nnnn1Cc1ccc(OC)cc1)N1CCC(C(N)=O)CC1 (stereo unspecified)	5%	-23%	11%	-24%
SMILES	Pf growth 96h	Pf growth 48h	SARS PLpro yeast	Sm TGR block
CCCCN(C(=O)COC(=O)c1ccc(C=O)cc1)c1c(N)n(CCC)c(=O)[nH]c1=O	?	?	0%	-11%
CCOc1ccc(N2C(=O)c3cccnc3C2=O)cc1	1.9µM*	44%	0%	2%
CC1CCN(C(=O)Cn2cc(SCC(=O)Nc3ccccc3C(F)(F)F)c3ccccc32)CC1	.	.	.	-13%
COc1ccc(CCNC(=O)CS(=O)Cc2nc(-c3ccc(C)cc3)oc2C)cc1OC (stereo unspecified)	12%	?	0%	?
COc1cc(NC(=O)C2CCCN(c3ncnc4c3nc3n4CCCCC3)C2)cc(OC)c1OC (stereo unspecified)	13µM*	?	2%	-6%
C[C@H]1CN([C@@H](C)CO)C(=O)Cc2cc(NS(=O)(=O)c3cccs3)ccc2O[C@H]1CN(C)S(=O)(=O)c1cn(C)cn1	.	.	5%	.
CCOC(=O)Cc1c(C)[nH]c(=S)[nH]c1=O	-29%	1.3µM*	3%	1%
CCn1cc(C(=O)NCCc2ccc(Cl)cc2)c(=O)c2cc(S(=O)(=O)N3CCCCCC3)ccc21	.	.	.	9%
CCOc1ccc(OCCN2C(=O)c3ccccc3C2=O)cc1	13µM*	?	-2%	1%
COc1cc2c(=O)n(-c3ccc(C)cc3)c(=O)n(CC(=O)c3ccc4c(c3)OCO4)c2cc1OC	38%	12µM*	7%	6%
OC(COc1ccc(CNCCc2ccc(C(F)(F)F)cc2)cc1)CN1CCCCC1 (stereo unspecified)	10%	2.1µM*	0%	0%
CCOC(=O)c1cccc(NC(=O)[C@H](CSCc2ccccc2)N2Cc3ccccc3C2=O)c1	.	.	.	6%
C=C/C(C)=C/CC1C(=C)CCC2C(C)(C(=O)O)CCCC12C (stereo unspecified)	-6%	?	0%	32µM*
Cc1ccc(N(CC(=O)NCc2ccco2)C(=O)CNS(=O)(=O)c2ccccc2)c(C)c1	22%	?	4%	-19%
O=C(Nc1ccc(C(=O)OC[C@@H]2CCCN3CCCC[C@H]23)cc1)c1cccc(Br)c1	2.6µM*	1.9µM*	13%	-3%
COc1ccccc1CNC(=O)C(CCSC)NS(=O)(=O)c1ccc2c(c1)oc(=O)n2C (stereo unspecified)	2.1µM*	-3%	-4%	0%
CCCCn1c(SCC(=O)N2c3ccccc3Sc3ccccc32)nc2c1c(=O)n(C)c(=O)n2C	.	1.7µM*	-35%	?
Cn1cnc2c1c(=O)n(Cc1ccccc1)c(=O)n2C	-30%	.	-5%	0%
N#Cc1ccc(COC(=O)c2cnc3ccccc3n2)cc1	44%	42%	-1%	-1%
CCc1ccc(NC(=O)Nc2cccc(OC)c2)cc1	24%	104%	-1%	10%
COc1ccccc1[C@@H]1C(c2ccccc2)=NN(c2ccc(Br)cc2)[C@H]1C(=O)N1CCOC1=O	.	.	17%	.
Cc1ccccc1CC(=O)N(CCN(C)C)CC1CCCN(Cc2ccccc2F)C1 (stereo unspecified)	?	?	2%	4%
CCOC(=O)c1cccc(NC(=O)c2cc(S(=O)(=O)N3CCCCCC3)cn2C)c1	.	.	.	-1%
O=C(OCC1CCCO1)c1ccc2c(c1)N(Cc1c(F)cccc1Cl)C(=O)c1ccccc1S2(=O)=O (stereo unspecified)	.	.	.	-4%
Cc1cc(OC(F)F)ccc1NC(=S)NCCc1ccccc1	-13%	0%	10%	-1%
SMILES	Pf growth 96h	Pf growth 48h	SARS PLpro yeast	Sm TGR block
COc1ccc(CNC(=O)Nc2cccc(Cl)c2)cc1	10µM*	71%	5%	5%
Cc1ccc2nc(-c3ccc(NC(=O)c4ccco4)cc3)[nH]c2c1	.	?	-5%	-31%
CCOC(=O)C(NCc1ccc(F)cc1)(NC(=O)c1ccccc1)C(F)(F)F (stereo unspecified)	10µM*	-20%	-21%	-2%
CN(C)CC(=O)c1c(N)n(Cc2ccccc2)c(=O)n(C)c1=O	7%	3%	0%	2%
O=C(Nc1ccc(Nc2ccncc2)cc1)c1ccc(Nc2ccnc3ccc([N+](=O)[O-])cc23)cc1	0.093µM*	0.093µM*	-1%	-31%
CC(C)(C)c1ccc(C(=O)NCCC(=O)Nc2ccc3c(c2)OCCO3)cc1	-6%	?	0%	-3%
